PubChem BioAssay AID1159580 (chemical genetic matrix, 2015)
Values joined by “and” are separate entries in the source; they are usually repeats but may differ in a detail not shown here. Equal values may be shown once. Among all 5,500 compounds or so, about 2,000 (36%) were called active. Roughly 18% stayed inconclusive and do not appear here. No stated cut-off is given here; in the data, active means normalized growth mostly below about 0.91 (no sharp cut-off); inconclusive means no clear call, values can overlap the other calls; inactive means mostly above about 0.92. Some of the results follow.

Experiment: chemical genetic growth profiling, strain panel (AID 1159580);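 further: tested at 20 µM; growth read once vehicle control cultures reached saturation at 30 °C; 1 = growth at the plate median or of vehicle wells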
Details: S. cerevisiae deletion strains, growth OD

Measured: normalized growth

N[C@@H](C(=O)O)[C@@H](O)[C@H](O)[C@H](O)CO
inactive: locus YAL013W, strain DEP1, stronger effect = lower value 1.01 | locus YAL021C, strain ccr4, stronger effect = lower value 1.01 | locus YAL026C, strain drs2, stronger effect = lower value 1.04 | locus YAL030W, strain snc1, stronger effect = lower value 1.03 | locus YBL061C, strain skt5, stronger effect = lower value 1.03 | locus YBR009C, strain hhf1, stronger effect = lower value 1.03 | locus YBR021W, strain FUR4, stronger effect = lower value 1.01 | locus YBR023C, strain chs3, stronger effect = lower value 1.04 | locus YBR171W, strain sec66, stronger effect = lower value 1.04 | locus YBR229C, strain ROT2, stronger effect = lower value 1 | locus YBR231C, strain swc5, stronger effect = lower value 1.03 | locus YBR279W, strain paf1, stronger effect = lower value 1.01 | locus YCL011C, strain gbp2, stronger effect = lower value 1.04 | locus YCL016C, strain dcc1, stronger effect = lower value 1.02 | locus YCL029C, strain bik1, stronger effect = lower value 1.02 | locus YCL061C, strain MRC1, stronger effect = lower value 1.02 | locus YCL069W, strain vba3, stronger effect = lower value 1.03 | locus YCR088W, strain abp1, stronger effect = lower value 1.02 | locus YDL005C, strain med2, stronger effect = lower value 1.03 | locus YDL035C, strain GPR1, stronger effect = lower value 1.03 | locus YDL040C, strain nat1, stronger effect = lower value 1.01 | locus YDL074C, strain BRE1, stronger effect = lower value 1.06 | locus YDL101C, strain DUN1, stronger effect = lower value 1.01 | locus YDL185W, strain tfp1, stronger effect = lower value 1.02 | locus YDL192W, strain arf1, stronger effect = lower value 1.03 | locus YDR001C, strain nth1, stronger effect = lower value 1.02 | locus YDR069C, strain doa4, stronger effect = lower value 1.02 | locus YDR101C, strain arx1, stronger effect = lower value 1.02 | locus YDR137W, strain rgp1, stronger effect = lower value 1.04 | locus YDR150W, strain NUM1, stronger effect = lower value 1.02 | locus YDR159W, strain sac3, stronger effect = lower value 1.07 | locus YDR162C, strain NBP2, stronger effect = lower value 1.01 | locus YDR195W, strain ref2 1.02 | locus YDR297W, strain sur2, stronger effect = lower value 1.03 | locus YDR318W, strain mcm21, stronger effect = lower value 1 | locus YDR334W, strain swr1, stronger effect = lower value 1.03 | locus YDR335W, strain msn5, stronger effect = lower value 1.03 | locus YDR388W, stronger effect = lower value 1.01 | locus YDR392W, strain spt3, stronger effect = lower value 1.02 | locus YDR502C, strain sam2, stronger effect = lower value 1.01 | locus YEL003W, strain gim4, stronger effect = lower value 1.03 | locus YEL037C, strain rad23, stronger effect = lower value 1.02 | locus YEL061C, strain CIN8 (second series), stronger effect = lower value 1.03 | locus YEL061C, strain CIN8, stronger effect = lower value 1.02 | locus YER015W, strain faa2, stronger effect = lower value 1.03 | locus YER016W, strain bim1, stronger effect = lower value 1.02 | locus YER110C, stronger effect = lower value 1.02 | locus YER111C, strain swi4, stronger effect = lower value 1.03 | locus YER155C, strain BEM2 (second series), stronger effect = lower value 1 | locus YER155C, strain BEM2, stronger effect = lower value 1.01 | locus YER167W, strain BCK2, stronger effect = lower value 1 | locus YFR010W, strain ubp6, stronger effect = lower value 1.04 | locus YGL078C, strain dbp3, stronger effect = lower value 1.01 | locus YGL086W, strain mad1, stronger effect = lower value 1.01 | locus YGL167C, strain pmr1, stronger effect = lower value 1.04 | locus YGL173C, strain kem1, stronger effect = lower value 1.04 | locus YGL227W, strain vid30, stronger effect = lower value 1.02 | locus YGL240W, strain doc1, stronger effect = lower value 1.02 | locus YGL248W, strain PDE1, stronger effect = lower value 1 | locus YGL253W, strain hxk2, stronger effect = lower value 1.04 | locus YGR135W, strain pre9, stronger effect = lower value 1.01 | locus YGR252W, strain gcn5, stronger effect = lower value 0.967 | locus YHR013C, strain ard1, stronger effect = lower value 1.05 | locus YHR027C, strain rpn1, stronger effect = lower value 1.04 | locus YHR030C, strain SLT2, stronger effect = lower value 1.01 and 1.05 | locus YHR079C, strain IRE1 (second series), stronger effect = lower value 1.02 | locus YHR079C, strain IRE1, stronger effect = lower value 1.03 | locus YHR094C, strain hxt1, stronger effect = lower value 1.02 | locus YHR129C, strain ARP1, stronger effect = lower value 1 | locus YHR142W, strain chs7, stronger effect = lower value 1.07 | locus YHR200W, strain rpn10, stronger effect = lower value 1.02 | locus YIL066C, strain RNR3, stronger effect = lower value 1.01 | locus YIL073C, strain SPO22, stronger effect = lower value 1.05 | locus YIL125W, strain kgd1, stronger effect = lower value 1.02 | locus YIR030C, strain dcg1, stronger effect = lower value 1.02 | locus YJL092W, strain hpr5, stronger effect = lower value 1.03 | locus YJL095W, strain BCK1 (second series), stronger effect = lower value 1.02 | locus YJL095W, strain BCK1, stronger effect = lower value 1.01 and 1.04 | locus YJL115W, strain asf1, stronger effect = lower value 1.04 | locus YJL129C, strain trk1, stronger effect = lower value 1.06 | locus YJL134W, strain LCB3, stronger effect = lower value 1.01 | locus YJL154C, strain vps35, stronger effect = lower value 1.02 | locus YJL164C, strain tpk1, stronger effect = lower value 1.03 | locus YJL166W, strain qcr8, stronger effect = lower value 1.03 | locus YJL168C, strain set2, stronger effect = lower value 1.02 | locus YJL187C, strain SWE1 (second series), stronger effect = lower value 1.01 | locus YJL187C, strain SWE1, stronger effect = lower value 1.05 | locus YJR043C, strain POL32, stronger effect = lower value 1.02
